What was measured:
Test in all cases: fraction of 1-bp insertions among edited reads; higher = more 1-bp insertion outcomes
Details in all cases: mESC; 2uM; 72 h treatment, harvest day 5
Pemetrexed = compound: Nc1nc2[nH]cc(CCc3ccc(C(=O)N[C@@H](CCC(=O)O)C(=O)O)cc3)c2c(=O)[nH]1 [Pemetrexed]
[1] = compound: Nc1ncnc2c1c(-c1cnc3[nH]ccc3c1)nn2C1CCCC1
[2] = compound: O=C(c1cccc(Cl)c1F)N1CCN(Cc2cccc(Nc3nccs3)n2)CC1
Kenpaullone = compound: O=C1Cc2c([nH]c3ccc(Br)cc23)-c2ccccc2N1 [Kenpaullone]
Genistein = compound: O=c1c(-c2ccc(O)cc2)coc2cc(O)cc(O)c12 [Genistein]
[3] = compound: O=c1cc(N2CCOCC2)oc2c(-c3ccc4c(c3)OCCO4)csc12
Mercaptopurine (6-MP) = compound: S=c1[nH]cnc2nc[nH]c12 [Mercaptopurine (6-MP)]
[4] = compound: S=c1nc[nH]c2nc[nH]c12 [6-Mercaptopurine (6-MP) Monohydrate]

Target	fraction of 1-bp insertions among edited reads (Pemetrexed)	fraction of 1-bp insertions among edited reads [1]	fraction of 1-bp insertions among edited reads [2]	fraction of 1-bp insertions among edited reads (Kenpaullone)	fraction of 1-bp insertions among edited reads (Genistein)	fraction of 1-bp insertions among edited reads [3]	fraction of 1-bp insertions among edited reads (Mercaptopurine (6-MP))	fraction of 1-bp insertions among edited reads [4]
28.0 (DMSO control at this site: 1-bp insertion 0.035, MH deletion 0.77, edited 0.142) TGGTTCTTCCTTTGTAGAGAGTGTTCATCTGGGAATCTGGGACTTGGATGAGACAATCATT	0.0369	0.0494	0.0462	0.0461	0.032	0.0316	0.0428	0.0506
29.0 (DMSO control at this site: 1-bp insertion 0.084, MH deletion 0.745, edited 0.133) TTGATGAACTTCCTCTTCTTCTCATGTCTCCGGTCTCCGGTAGGCCACGTGCATGGCCACT	0.0781	0.112	0.119	0.11	0.072	0.0694	0.105	0.115
17.0 (DMSO control at this site: 1-bp insertion 0.112, MH deletion 0.348, edited 0.058) CCATAGCGCGATAAATATGACGGCTCATCCTGTATGACGGCTCATCCTGTATCAACTGTCC	0.0727	0.193	0.111	0.166	0.119	0.172	0.17	0.144
30.0 (DMSO control at this site: 1-bp insertion 0.074, MH deletion 0.67, edited 0.142) GAGCTGGCATGAGTATTTGTGCCACATGGCTCCCACATGGCTCCACATGCAAGTTTGAAAC	0.0714	0.113	0.0986	0.0891	0.0719	0.0702	0.0954	0.0905
44.0 (DMSO control at this site: 1-bp insertion 0.181, MH deletion 0.512, edited 0.123) ACACATACCTTCTTCGAGGCAGCCAGCATGATGAGACAGGTCTCCCACAAACACATCGTGT	0.127	0.293	0.235	0.235	0.173	0.169	0.24	0.188
3.0 (DMSO control at this site: 1-bp insertion 0.109, MH deletion 0.149, edited 0.09) TGCTAGCGCCCCCACAAAGCGGACCAGCCAGCACTATAGGGAATAAGGCCAACTTGCACCC	0.184	0.227	0.152	0.104	0.116	0.13	0.15	0.0992
27.0 CCAGAATTAGAACATATCATCTGGACCCTTTTCCATCTGGACCCTTTTCCAGCACACCCTG	–	0.169	–	0.146	0.183	0.158	0.141	0.187
4.0 (DMSO control at this site: 1-bp insertion 0.146, MH deletion 0.523, edited 0.125) ACGCCTTAGTGCACGAGTGACGGGATAATGTGGTCTCAGGTAATTGATAGGCTTCCAACTT	0.121	0.237	0.18	0.171	0.126	0.137	0.161	0.153
16.0 (DMSO control at this site: 1-bp insertion 0.172, MH deletion 0.29, edited 0.05) CGGACTGCACACATGGGTAGGATCGTGCACGCGAGGTAGGATCGTGCACGCGAAGTTATTC	0.149	0.218	0.178	0.198	0.144	0.19	0.165	0.166
2.0 (DMSO control at this site: 1-bp insertion 0.364, MH deletion 0.356, edited 0.125) GGTGCCCCCGAGACCTACGCGAACCGAAATCGATGTCCGGTGCGCAAGCAGGGCTGGCGTC	0.327	0.539	0.498	0.478	0.309	0.331	0.452	0.434
40.0 (DMSO control at this site: 1-bp insertion 0.072, MH deletion 0.192, edited 0.189) GCGAATCAACTGTTCAACAACAGCAGCAGCCACCTGGAGGACTACAGTGGCCTGTCCGTGT	0.0582	0.107	0.0793	0.0742	0.0673	0.0807	0.0821	0.084

Source: the supplement of paper PMC8387472
